Test results from PubChem BioAssay (Tox21).
Records with an inconclusive call do not appear. Unmarked numbers belong to inactive results. Calls of active or inactive are those of the source. Calls come from the whole dose curve; as a rule, active = well fitted activation curve with a large enough effect in the repeat runs; inconclusive = weak or mixed curves; inactive = flat fitted curve, though single readings scatter.

experiment: A CellTox Green Cytotoxicity Assay to monitor cytotoxicity in HepG2 cells - 32 hour (AID 1224883); conditions: CellTox Green fluorescence; series mostly up to 76.8 µM; cytotoxicity increase: at the top concentration; note: nearly all actives have a fitted effect of over 50% in size
From the text: National Center for Advancing Translational Sciences [NCATS]
NIH Chemical Genomics Center [NCGC]
U.S. Environmental Protection Agency [EPA]
National Institutes of Environmental Health Sciences [NIEHS]
National Toxicology Program [NTP]
Cell-based models are critical for drug discovery. Determining the natural cytotoxic effects resulting from test compounds is an essential research activity. A CellTox Green Cytotoxicity Assay to monitor cytotoxicity in real time of continues cell culture during 40 hours of the compound treatment was used to screen Tox21 10K library compounds in HepG2 cells. CellTox Green Cytotoxicity Assay is a nonlytic, homogeneous, biofluorescent method to measure cytotoxicity in cell culture after experimental manipulation. The assay system uses a proprietary asymmetric cyanine dye that is excluded from viable cells but preferentially stains the dead cell's DNA. […] Viable cells produce no appreciable increases in fluorescence. Therefore, the fluorescence signal produced by the binding interaction with dead cell DNA is proportional to cytotoxicity.
The mixture of HepG2 cell suspension and reagents were dispensed at 600cells/6 ul/well in 1536-well tissue culture treated black solid bottom plates using a Multidrop dispenser. After the assay plates were incubated at a 37 C/5% CO2 incubator for 5 hours, 23 nL of compounds dissolved in DMSO, positive and negative controls was transferred to the assay plate by a pintool work station. The plates were incubated at 37 C for 40 hours. The fluorescence intensity were measured at 0h, 8h, 16h, 24h, 32h and 40h time points using ViewLux plate reader during compound treatment.
% is set by controls: 0 for no effect and ±100 for the full control effect; potency is the fitted concentration of half-maximal effect.

Row | Structure (SMILES) | cytotoxicity increase | Potency
1 | COc1ccc(-c2coc3cc(O)ccc3c2=O)cc1 | -7.23% | –
2 | C=C(C)C(=O)OCCCCCCCCCC | -9.92% | –
3 | CC(C)OC(=O)C(O)(CC(=O)O)CC(=O)O | 1.58% | –
4 | O=C1c2ccccc2C(=O)N1SC1CCCCC1 | – | 24.5 µM (active)
5 | Nc1ccc(C(=O)O)c(O)c1 | -11.4% [at 35.3 µM] | –
6 | COC(=O)C1=C(C)NC(C)=C(C(=O)OCCN2CCN(C(c3ccccc3)c3ccccc3)CC2)C1c1cccc([N+](=O)[O-])c1 (stereo not given) | -3.62% [at 35.3 µM] | –
7 | CCCC(=O)OCOC(=O)C1=C(C)NC(C)=C(C(=O)OC)C1c1cccc(Cl)c1Cl (stereo not given) | -20.8% [at 35.3 µM] | –
8 | FC(F)(F)c1cccc(Cl)c1 | -3.57% | –
9 | Cc1cc(-n2nc3ccc(Cl)cc3n2)c(O)c(C(C)(C)C)c1 | -9.46% [at 35.3 µM] | –
10 | OC/C=C/CO | -4.3% | –
11 | O=C(O)c1ccc2cc(C(=O)O)ccc2c1 | -7.14% | –
12 | O=C(O)c1cc(O)c2ccccc2c1O | – | 24.5 µM (active)
13 | Cl[Si](Cl)(c1ccccc1)c1ccccc1 | 0.504% | –
14 | Nc1nc(-c2ccccc2)cs1 | 1.21% | –
15 | O=c1[nH]c2ccccc2n1CCCN1CCN(C(c2ccccc2)c2ccccc2)CC1 | – | 23.9 µM (active)
16 | Cc1cc(C)c(/C=C2\C(=O)Nc3ccccc32)[nH]1 | – | 19 µM (active)
17 | CCCCC(CC)COC(=O)CCCCC(=O)OCc1ccccc1 (stereo not given) | -7.97% | –
18 | CCC(COC(=O)CCS)(COC(=O)CCS)COC(=O)CCS | -15.1% | –
19 | OC[C@H]1O[C@H](O[C@H]2O[C@H](CO)[C@@H](O)[C@H](O)[C@H]2O)[C@H](O)[C@@H](O)[C@@H]1O | -3.58% | –
20 | COC(=O)c1ccccc1C | -8.26% | –

Row | Structure (SMILES) | cytotoxicity increase | Potency
21 | O=[N+]([O-])c1ccc(O)cc1C(F)(F)F | 16.4% | –
22 | O=[N+]([O-])c1ccc(F)c(Cl)c1 | -13.2% | –
23 | Oc1cc(Cl)cc(Cl)c1Cl | 7.66% | –
24 | CN(C)Cc1cc(C(C)(C)C)c(O)c(C(C)(C)C)c1 | 4.27% | –
25 | NC(=O)c1cccc([N+](=O)[O-])c1 | 1.25% | –
26 | NC(=S)NC(N)=S | -12.9% | –
27 | Clc1sc(Cl)c(Cl)c1Cl | -0.0337% | –
28 | CNc1ccc([N+](=O)[O-])cc1 | -5.87% | –
29 | Cc1cccc(C)c1NC(=O)c1ccc(N)cc1 | -3.99% [at 35.3 µM] | –
30 | C=CCCC(=O)/C=C/C1C(C)=CCCC1(C)C (stereo not given) | 21.1% | –
31 | Nc1ccc(NCCO)c([N+](=O)[O-])c1 | -19.3% | –
32 | CCO[Si](OCC)(OCC)OCC | 0.002% | –
33 | OC1CCCc2ccccc21 (stereo not given) | 3.53% | –
34 | O=C(/C=C/c1ccccc1)OC/C=C/c1ccccc1 | 0.869% | –
35 | CC(C)(C)c1csc(-c2cc3cc(OCc4ccccc4CC(=O)O)ccc3o2)n1 | – | 54.9 µM (active)
36 | CCC(C)n1ncn(-c2ccc(N3CCN(c4ccc(OC[C@H]5CO[C@](Cn6cncn6)(c6ccc(Cl)cc6Cl)O5)cc4)CC3)cc2)c1=O (stereo not given in full) | 12.4% [at 35.3 µM] | –
37 | Cc1ccc(O)c(O)c1 | 11.3% | –
38 | OCC(F)(F)F | -0.452% | –
39 | COc1cc(/C=C/c2ccccc2)oc(=O)c1 | -4.6% | –
40 | CCN(CC)C(=O)c1cc(S(=O)(=O)Cc2ccccc2)c(N2CCC(c3ccccc3)CC2)cc1N(CC)CCN(C)C | – | 15.3 µM (active)
